Screening data: PubChem BioAssay, several laboratories
H9c2 protect: protects H9c2 cardiomyocytes from peroxide injury | H2O2 injury protection, ATPLite, 2 h | protection from H2O2 cell death, % at 20 µM | 360,000 compounds, 0.63% hits;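 active means compounds giving at least 50% protection of heart cells from peroxide-induced death in the single-dose screen, raw or plate-pattern-corrected value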
Cl transport mod: KCC2 (human) Cl- transport modulation; KCC2 cells, thallium flux FluoZin-2 fluorescence; B-score of Tl+ flux slope (higher = more flux/activation; lower = inhibition) at 10 µM; 190,000 compounds, 2.2% hits; AID 1456;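 active means thallium flux slope and its plate-corrected score both differing from the plate sample mean at a set confidence after two filtering rounds, in either direction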;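 further: slope of fluorescence scaled to starting intensity during 10 to 20 s after thallium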
Calb FLC: affects C. albicans growth with fluconazole. C. albicans CaCi-2 (fluconazole-resistant clinical isolate) + fluconazole, Alamar Blue growth, 48 h. growth inhibition, % (test concentration not listed). 300,000 compounds, 0.57% hits;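 active means growth inhibition above about 58% in most replicates, limit read from the data, passing the limit was not always enough; inconclusive means exactly half the replicates above a set limit; inactive means most replicates below a set limit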;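 further: all wells also contain fluconazole at 8 µg/ml as a sub-toxic cotreatment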
Efflux pump inh: blocks antifungal efflux pumps in multiplex yeast assay; S. cerevisiae Candida pump triplex, Nile Red efflux; inhibition, % at 10 µM; 330,000 compounds, 0.44% hits; AID 485275;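 active means plate passing quality check with inhibition over a set limit, or well fluorescence over plate mean plus 4 SD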;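 further: Nile Red retained in pooled yeast measured as flow cytometry median fluorescence; higher means more Nile Red kept so more efflux inhibition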
PHOSPHO1 inh: inhibitors of human PHOSPHO1 phosphatase | AID 1565 | recombinant PHOSPHO1, absorbance phosphatase assay | Q8TCT1 | inhibition, % at 13.3 µM | 290,000 compounds, 1.1% hits; in the data active means inhibition above about 60%
Target sequence (Q8TCT1 whole entry, looked up): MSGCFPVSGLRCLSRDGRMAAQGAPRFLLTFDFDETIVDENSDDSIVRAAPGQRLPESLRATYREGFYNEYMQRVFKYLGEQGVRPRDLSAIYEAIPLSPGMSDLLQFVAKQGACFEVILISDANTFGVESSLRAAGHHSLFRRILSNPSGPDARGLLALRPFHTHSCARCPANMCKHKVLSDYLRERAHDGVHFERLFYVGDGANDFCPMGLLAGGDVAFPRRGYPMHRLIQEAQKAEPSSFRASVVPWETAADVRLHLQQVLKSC
KCC2 sec1: KCC2 (human) modulation, secondary assay | HEK293-KCC2, thallium flux, FluoZin2 fluorescence; active compounds read high | shares compounds with Cl transport mod | 3,700 compounds, 15% hits | normalised thallium flux (F/F0 slope) at 10 µM | AID 1713;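 active means thallium flux slope above the same plate's solvent-only control mean plus 3 SD; inconclusive means the two replicate wells disagree; inactive means no significant difference from solvent-only control wells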
KCC2 bumet counter: bumetanide-insensitive thallium flux in KCC2 cells with ouabain, counter-screen; shares compounds with Cl transport mod; HEK293-KCC2 + bumetanide/ouabain, thallium flux FluoZin2; active compounds read high; normalized thallium flux at 10 µM; 3,700 compounds, 49% hits; AID 1714;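 active means thallium entry rate above the same plate's blocked-transporter control wells by more than 3 SD; inconclusive means the two repeat wells disagree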;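 further: raw slope of fluorescence over initial fluorescence between 10 and 20 s after thallium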
KCC2 secondary2: KCC2 (human) modulation, second secondary assay | AID 1715 | normalized thallium flux at 10 µM | shares compounds with Cl transport mod | HEK293-KCC2, thallium flux FluoZin2 fluorescence; actives lie on both sides; F/F0 rise rate, 10–20 s post-thallium | 3,700 compounds, 23% hits;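 active means thallium flux slope more than 3 SD above or below the plate's solvent-only control mean, mostly below; inconclusive means the two repeat wells disagreed; inactive means no significant shift from solvent-only controls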
HEK counter1: counter-screen for KCC2 modulators: effect in parental HEK293 cells. thallium flux rate (normalised fluorescence) at 10 µM. 3,700 compounds, 46% hits. thallium flux FluoZin2, ouabain; baseline-ratio fluorescence slope, 10–20 s after thallium. shares compounds with Cl transport mod. AID 1716;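 active means thallium flux rate significantly above the same plate's solvent-only control wells, beyond their mean plus 3 SD; inconclusive means the two replicate wells gave conflicting results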
KCC2 retest ouab: confirmation of human KCC2 modulators with ouabain; shares compounds with Cl transport mod; 3,700 compounds, 48% hits; HEK293-KCC2, thallium flux FluoZin2 fluorescence; bidirectional: low = inhibitor, high = activator; AID 1717; raw Tl+ flux slope (below DMSO = inhibition, above = activation) at 10 µM;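 active means thallium flux slope beyond 3 SD from same-plate DMSO control mean in most replicates, usually higher, sometimes lower; inconclusive means repeat tests gave conflicting results; inactive means no significant difference from controls in most replicates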;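 further: slope of initial-normalized fluorescence between seconds 10 and 20 after thallium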
HEK293 Tl flux2: parental HEK flux effect, counter-screen 2 | shares compounds with Cl transport mod | HEK293 parental, thallium flux FluoZin-2 fluorescence slope | thallium flux slope at 10 µM | 3,700 compounds, 33% hits | AID 1718;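 active means thallium flux slope above the same plate's solvent-control mean plus 3 SD in both duplicate wells; inconclusive means duplicate wells that disagreed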;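 further: run without ouabain in cells lacking the KCC2 cotransporter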
A number is an active result; – = inactive; ? = inconclusive; · = not tested or not shown. Sampled rows, rich in hits. Any-hit rate of the full collection: about 3.3%.

SMILES	H9c2 protect	Cl transport mod	Calb FLC	Efflux pump inh	PHOSPHO1 inh	KCC2 sec1	KCC2 bumet counter	KCC2 secondary2	HEK counter1	KCC2 retest ouab	HEK293 Tl flux2
CSCC(=O)N1CCCC(CNC(=O)c2ccc(-c3ccccc3)cc2)C1 (centres undefined)	–	-6.35	–	–	–	–	–	0.0296	–	0.0155	–
COc1cccc(CNC(=O)c2cc3oc4ccccc4c3n2C)c1OC	–	7.5	–	–	–	–	–	–	–	–	–
CC(Sc1nnc2ccccn12)C(=O)Nc1ccc2c(c1)OCCO2 (centres undefined)	–	·	–	–	–	–	–	–	–	–	–
COc1cccc(C=NNc2nc3ccccc3s2)c1OC	–	·	·	·	·	·	·	·	·	·	·
C/C(N)=C(/C#N)C(=O)CSc1nc2ccccc2c(=O)n1Cc1ccc(F)cc1	–	95	–	–	–	?	0.071	0.053	0.064	0.061	0.056
COc1ccc(C(=O)NCCC(=O)N2CCC3(CC2)NCCc2[nH]cnc23)cc1	–	·	–	–	–	·	·	·	·	·	·
CCSc1ccccc1C(=O)N1CCC2(CC1)CC(=O)c1ccccc1O2	–	·	–	–	·	·	·	·	·	·	·
Cc1cc(C)c(NC(=O)CN(c2ccccc2)S(=O)(=O)N(C)C)c(C)c1	–	5.2	–	–	–	–	–	–	–	–	–
CCOC(=O)c1cc2c(=O)[nH]ccc2nc1C	–	13	–	–	–	–	?	–	–	–	–
Cc1ccc(-c2ccnc(=S)[nH]2)cc1	–	·	–	–	90	0.023	0.032	0.041	0.033	0.034	0.035
Cc1ccc(NC(=O)CSc2nccn2Cc2ccccc2)cc1C	–	-3.1	–	–	86	?	–	–	0.0053	0.02	–
CC1=NN(c2nc3ccccc3s2)C(O)(C(F)(F)F)C1 (centres undefined)	–	5.83	–	–	–	–	0.011	–	0.0119	?	0.0127
COc1ccc(C(C(=O)NC2CCCCC2)N(C(=O)Cc2c[nH]c3ccccc23)c2ccccc2C)cc1OC (centres undefined)	–	–	–	–	–	·	·	·	·	·	·
COc1ccc(OC)c(S(=O)(=O)Nc2cnc3ccccc3c2)c1	–	-5.6	–	–	–	–	–	–	–	–	–
Nc1ccccc1-c1nnc(SCc2ccccc2Cl)[nH]c1=O	–	·	–	–	–	·	·	·	·	·	·
COc1ccc(C/C(C)=N/NC(=S)Nc2ccccc2F)cc1	–	55	–	–	–	–	0.036	–	?	0.039	?
Cc1cccc(OCCOC(=O)c2c(-c3ccccc3)noc2C)c1	–	·	–	–	–	·	·	·	·	·	·
COc1ccc(C(=O)NC(=S)NCc2ccccc2)cc1	–	-3	–	–	62	–	0.0077	–	–	–	–
Nc1ccc(S(=O)(=O)Nc2ccc(C(=O)c3ccccc3)cc2)cc1	–	·	–	–	–	·	·	·	·	·	·
CCCn1c(SCC(=O)N2c3ccccc3CC2C)nnc1-c1ccco1 (centres undefined)	–	-4.8	–	–	–	–	–	–	?	0.018	–
CC(=O)Nc1ccc(NC(=O)Nc2ccc3c(c2)N(C)C(=O)CS3)cc1	–	–	–	–	–	·	·	·	·	·	·
O=C(COC(=O)C1=COCCO1)Nc1ccccc1	–	–	–	–	–	·	·	·	·	·	·
